Assay results: PubChem BioAssay (NCI)
Compounds without any hit were thinned out: in the full panel of roughly 83,000, 20% have a hit.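 Single-dose data. Exposure time 48 hours. Values below 10 considered active.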 Activity calls are given as the source filed them.

Experiments:
Experiment in all cases: NCI-60 one-dose screen, 48 h (100 = growth as untreated, 0 = no growth, -100 = all killed)
Conditions in all cases: 10 µM unless noted
DU-145 prostate = system: DU-145 prostate
K-562 leukemia = system: K-562 leukemia
MDA-MB-231 breast = system: MDA-MB-231 breast
RXF 393 renal = system: RXF 393 renal
SF-268 CNS = system: SF-268 CNS
SF-295 CNS = system: SF-295 CNS
SF-539 CNS = system: SF-539 CNS
UACC-257 melanoma = system: UACC-257 melanoma
M14 melanoma = system: M14 melanoma
MALME-3M melanoma = system: MALME-3M melanoma

Measured: growth

Cc1[nH]cnc1/C=C1\SC(N2CCCCC2)=NC1=O
inactive: DU-145 prostate 125% | K-562 leukemia 96.8% | MDA-MB-231 breast 96.8% | RXF 393 renal 96.3% | SF-268 CNS 114% | SF-295 CNS 130% | SF-539 CNS 100% | UACC-257 melanoma 105% | M14 melanoma 103%

Cc1sc2nc3c4ccccc4c(NCCCN(C)C)nn3c(=O)c2c1C
active: K-562 leukemia -73.8% | MALME-3M melanoma -42.2% | MDA-MB-231 breast -23.6% | M14 melanoma -95.6%
inactive: DU-145 prostate 41.5% | SF-268 CNS 66.7% | SF-295 CNS 65.6% | SF-539 CNS 29%

Nc1ccccc1-c1ccn[nH]1
inactive: DU-145 prostate 101% | K-562 leukemia 78.5% | MDA-MB-231 breast 101% | RXF 393 renal 111% | SF-268 CNS 88.8% | SF-295 CNS 101% | SF-539 CNS 97.9% | UACC-257 melanoma 103% | M14 melanoma 94.2%

CN(C)CCCN=c1cc2c(=O)n(CCCN(C)C)c(=O)c3c(NCCCN(C)C)cc4c(O)n(CCCN(C)C)c(=O)c1c4c3-2
active: DU-145 prostate -40.7% | K-562 leukemia 6.48% | MDA-MB-231 breast -0.632% | RXF 393 renal -68.3% | SF-268 CNS 1.31% | SF-295 CNS -34.8% | SF-539 CNS -23% | UACC-257 melanoma -27.3% | M14 melanoma 3.47%

Cc1cc(C)c2c(N)c3cccc(C)c3nc2n1
active: DU-145 prostate 2.87% | K-562 leukemia -11.1% | MALME-3M melanoma -23.3% | SF-268 CNS 9.97% | SF-295 CNS 1.7% | SF-539 CNS 1.42% | M14 melanoma -35.1%
inactive: MDA-MB-231 breast 14.7%

CCOC(=O)Nc1ccc2c3c(cccc13)-c1ccccc1-2
inactive: DU-145 prostate 66.1% | K-562 leukemia 15.6% | MDA-MB-231 breast 35% | RXF 393 renal 57.9% | SF-268 CNS 52.3% | SF-295 CNS 27.2% | SF-539 CNS 21.9% | UACC-257 melanoma 59.4%
active: M14 melanoma 6.41%

c1ccc(-c2oc(-c3ccccc3)c3ccccc23)cc1
inactive: DU-145 prostate 90.3% | K-562 leukemia 86.5% | MDA-MB-231 breast 91% | RXF 393 renal 116% | SF-268 CNS 102% | SF-295 CNS 102% | SF-539 CNS 104% | UACC-257 melanoma 108% | M14 melanoma 110%

COc1ccc(-c2ccc(O)c(C(=O)/C=C/c3cc(OC)c(OC)c(OC)c3)c2)cc1
inactive: DU-145 prostate 83.7% | K-562 leukemia 56.5% | MDA-MB-231 breast 85.6% | RXF 393 renal 94.5% | SF-268 CNS 79.6% | SF-295 CNS 92.4% | SF-539 CNS 96.8% | UACC-257 melanoma 86.6% | M14 melanoma 93.6%

Cn1c(=O)c2[nH]c(=S)n(Cc3ccccc3)c2n(C)c1=O
inactive: DU-145 prostate 105% | K-562 leukemia 84.6% | MDA-MB-231 breast 101% | RXF 393 renal 120% | SF-268 CNS 95.8% | SF-295 CNS 118% | SF-539 CNS 93.8% | UACC-257 melanoma 90.4% | M14 melanoma 99.7%

COC(=O)[C@H]1[C@H]2C[C@@H]3c4[nH]c5cc(OC)ccc5c4CCN3C[C@H]2C[C@@H](OC(=O)/C=C/c2cc(OC)c(OC)c(OC)c2)[C@@H]1OC
inactive: DU-145 prostate 40.8% | MDA-MB-231 breast 65.1% | RXF 393 renal 61% | SF-268 CNS 68.6% | SF-295 CNS 14.6% | SF-539 CNS 71.8% | UACC-257 melanoma 85% | M14 melanoma 71.5%
active: K-562 leukemia -2.87%

COc1cc(-c2n[nH]nc2-c2ccccn2)cc(OC)c1OC
inactive: DU-145 prostate 112% | K-562 leukemia 90.6% | MALME-3M melanoma 90.5% | MDA-MB-231 breast 98.3% | SF-268 CNS 114% | SF-295 CNS 115% | SF-539 CNS 104% | M14 melanoma 113%

O=C1OC(Oc2ccccc2)(c2ccccc2)c2ccccc21 (configuration not stated)
inactive: DU-145 prostate 108% | K-562 leukemia 55.3% | MDA-MB-231 breast 98.3% | RXF 393 renal 120% | SF-268 CNS 95.3% | SF-295 CNS 150% | SF-539 CNS 100% | UACC-257 melanoma 112% | M14 melanoma 111%

COc1ccc(N2CCN(CC(=O)N3CCN(c4nnc(-c5ccc(Cl)cc5)c(-c5ccc(Cl)cc5)n4)CC3)CC2)cc1
inactive: DU-145 prostate 70.6% | K-562 leukemia 22.3% | MALME-3M melanoma 81.7% | MDA-MB-231 breast 84.1% | SF-268 CNS 69.8% | SF-295 CNS 53.9% | SF-539 CNS 30.7% | M14 melanoma 59.8%

CC[C@@H](C)/C=C(C)/C=C/C(=O)c1c(O)c(-c2ccc(O)cc2)cn(OC2CC(=O)CCC(C)OC(=O)CC2O)c1=O (some centres not stated)
inactive: K-562 leukemia 13.8% | MDA-MB-231 breast 42.6% | RXF 393 renal 33.6%
active: DU-145 prostate 4.8% | SF-268 CNS -7.36% | SF-295 CNS -22% | SF-539 CNS -4.57% | UACC-257 melanoma -2.46% | M14 melanoma -13.7%

Cc1cc(-c2ccccc2)cc(C)n1
inactive: DU-145 prostate 125% | K-562 leukemia 98% | MDA-MB-231 breast 101% | RXF 393 renal 117% | SF-268 CNS 111% | SF-295 CNS 101% | SF-539 CNS 102% | UACC-257 melanoma 108% | M14 melanoma 103%

O=C(CN1CCN(c2ccc(Cl)cc2)CC1)N1CCN(c2nnc(-c3ccc(Cl)cc3)c(-c3ccc(Cl)cc3)n2)CC1
inactive: DU-145 prostate 87% | K-562 leukemia 33% | MALME-3M melanoma 114% | MDA-MB-231 breast 95.1% | SF-268 CNS 83.4% | SF-295 CNS 82.3% | SF-539 CNS 82.3% | M14 melanoma 74.3%

O=C(/C=C/c1c(-c2ccccc2)[nH]c2ccccc12)S(=O)(=O)c1ccccc1
active: K-562 leukemia 9.37%
inactive: DU-145 prostate 76% | MALME-3M melanoma 88.2% | MDA-MB-231 breast 63.3% | SF-268 CNS 89.5% | SF-295 CNS 63.5% | SF-539 CNS 89.5% | M14 melanoma 51.7%

Nc1ccc2c(c1Br)Cc1ccccc1-2
inactive: DU-145 prostate 106% | K-562 leukemia 95.2% | MDA-MB-231 breast 74.7% | RXF 393 renal 111% | SF-268 CNS 86.7% | SF-295 CNS 92.1% | SF-539 CNS 79.4% | UACC-257 melanoma 114% | M14 melanoma 105%

CCN(CC)c1ccc(C(=C2C=CC(=[N+](CC)Cc3cccc(S(=O)(=O)O)c3)C=C2)c2ccc(N(CC)Cc3cccc(S(=O)(=O)O)c3)cc2)cc1
inactive: DU-145 prostate 37.2% | MALME-3M melanoma 59.4% | MDA-MB-231 breast 62.3% | SF-268 CNS 34.5% | SF-295 CNS 15.5% | SF-539 CNS 62.1% | M14 melanoma 19.5%
active: K-562 leukemia 7.9%

C1CCC(C(CC2CCCCN2)C2CCCCC2)CC1 (configuration not stated)
inactive: DU-145 prostate 14% | SF-268 CNS 49.9%
active: K-562 leukemia -64.9% | MALME-3M melanoma -73.2% | MDA-MB-231 breast 1.11% | SF-295 CNS -62.9% | SF-539 CNS -35.9% | M14 melanoma -88.2%

O=C(Oc1ccccc1)C(Br)C(Br)c1ccccc1 (configuration not stated)
active: DU-145 prostate -38.7% | K-562 leukemia -44.2%
inactive: MDA-MB-231 breast 101% | RXF 393 renal 98.2% | SF-268 CNS 78.7% | SF-295 CNS 130% | SF-539 CNS 110% | UACC-257 melanoma 93.9% | M14 melanoma 102%

N#CC1c2ccccc2C=CN1C(=O)N(c1ccccc1)c1ccccc1 (configuration not stated)
active: K-562 leukemia 5.35% | RXF 393 renal 2.13% | UACC-257 melanoma -1.11%
inactive: DU-145 prostate 42.9% | MDA-MB-231 breast 70.6% | SF-268 CNS 79.6% | SF-295 CNS 67.7% | SF-539 CNS 109% | M14 melanoma 42.5%

N[C@H](CS)C(=O)O
inactive: DU-145 prostate 121% | K-562 leukemia 107% | MALME-3M melanoma 91% | MDA-MB-231 breast 114% | SF-268 CNS 119% | SF-295 CNS 94.4% | SF-539 CNS 89.7% | M14 melanoma 116%

COCCCNS(=O)(=O)c1ncnc2nc[nH]c12
inactive: DU-145 prostate 98.5% | K-562 leukemia 109% | MALME-3M melanoma 107% | MDA-MB-231 breast 124% | SF-268 CNS 106% | SF-295 CNS 129% | SF-539 CNS 99.1% | M14 melanoma 92.6%

CC(=O)Nc1c(Cl)cc2c(c1Cl)Cc1ccccc1-2
inactive: DU-145 prostate 108% | K-562 leukemia 104% | MDA-MB-231 breast 80.3% | RXF 393 renal 104% | SF-268 CNS 111% | SF-295 CNS 132% | SF-539 CNS 105% | UACC-257 melanoma 106% | M14 melanoma 107%

CCC(=O)Nc1cc2c(cc1Cl)-c1ccccc1C2
inactive: DU-145 prostate 109% | K-562 leukemia 104% | MDA-MB-231 breast 74.5% | RXF 393 renal 102% | SF-268 CNS 84.3% | SF-295 CNS 121% | SF-539 CNS 94.3% | UACC-257 melanoma 96.6% | M14 melanoma 102%

COc1ccc(/C=C2/SC(=Nc3c(C)nn(-c4ccccc4)c3N)NC2=O)cc1
active: SF-295 CNS 8.06%
inactive: DU-145 prostate 43.6% | K-562 leukemia 15.2% | MDA-MB-231 breast 66.3% | RXF 393 renal 83.6% | SF-268 CNS 58.8% | SF-539 CNS 23.6% | UACC-257 melanoma 59% | M14 melanoma 17.2%

Nc1ccc(N=Nc2ccccc2)cc1[N+](=O)[O-]
inactive: DU-145 prostate 109% | K-562 leukemia 87.4% | MDA-MB-231 breast 65.8% | RXF 393 renal 104% | SF-268 CNS 85.3% | SF-295 CNS 113% | SF-539 CNS 92.6% | UACC-257 melanoma 103% | M14 melanoma 104%

Cn1c(N2N=C(c3ccc(Cl)cc3)CC2c2ccccc2)nc(-c2ccccc2)c(C#N)c1=O (configuration not stated)
inactive: DU-145 prostate 89.4% | MALME-3M melanoma 97.6% | MDA-MB-231 breast 58.6% | RXF 393 renal 96.4% | SF-268 CNS 57.9% | SF-295 CNS 85.4% | SF-539 CNS 103% | M14 melanoma 90%

CSc1nc2nc3c(nc2c(=O)n1C)C(=O)c1ccccc1C3=O
active: DU-145 prostate -89.7% | MALME-3M melanoma -93% | MDA-MB-231 breast -4.27% | RXF 393 renal -79.3% | SF-268 CNS -17.9% | SF-295 CNS -93.4% | SF-539 CNS -99.8% | M14 melanoma -84.6%

CCSCC1CC(O)(c2ccccc2)C(c2ccccc2)C(c2ccc(Cl)cc2)O1 (configuration not stated)
active: MALME-3M melanoma -34.7% | MDA-MB-231 breast -26% | RXF 393 renal -30.9% | SF-295 CNS -54.1% | SF-539 CNS -16.4% | UACC-257 melanoma -11.5%
inactive: DU-145 prostate 18.2% | SF-268 CNS 17.3% | M14 melanoma 14.3%
